Compounds with a hit are over-represented: about 5.9% of the library has one in this group of screens.
Gal4-VP16 FLuc: inhibits Gal4-VP16 luciferase reporter, ROR gamma counter-screen; Drosophila S2 Gal4-VP16 UAS-luciferase, luminescence, 20 h; Potency, µM (top dose mostly 53.6 µM), for the others: at the highest dose activity, negative = inhibition, most hits filed as inhibitors; 310,000 tested, 3.5% active; AID 2546;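 also: Gal4-VP16 expression switched on by copper sulfate through the metallothionein promoter; potency is read from the fitted curve at half-maximal effect; nearly all actives have a fitted effect of over 50% in size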
RORg inh: blocks mouse ROR gamma transcriptional activity; Drosophila S2 Gal4-RORgamma UAS-luciferase reporter, 20 h; 310,000 tested, 5.4% active; Potency, µM (series often up to 53.6 µM), inactives show at the highest dose activity change, negative = inhibition, usual class: inhibitors; also: potency is read from the fitted curve at half-maximal effect; nearly all actives have a fitted effect of over 60% in size
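In this cell-based reporter format, copper sulfate (700 uM final) drives Gal4–ROR gamma fusion expression from a metallothionein promoter in Drosophila Schneider cells; compounds preincubated 1 hr, reporter read after 20 hr at ambient temperature.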
Coupling enz: inhibits coupling enzyme system, counter-screen for aldolase hits | coupling enzyme system counterscreen, AmpLite Red fluorescence | AID 2472 | 290,000 tested, 0.67% active | activity change, negative = inhibition, % at 58.2 µM, hits read low; in the data active = activity change below about -30%
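First, compound is pin-transferred into glyceraldehyde-3-phosphate coupling-enzyme reagent at 57.5 uM final and held 10 min at RT. Next, substrate, coupling system and AmpLite Red are added. After 20 min RT, fluorescence (525/598 nm) is read.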
TrxR1 inh: rat TrxR1 inhibition | recombinant rTrxR1, NADPH fluorescence consumption, selenite substrate | 390,000 tested, 1% active | O89049 | Potency, µM (doses to about 114 µM), for the others: at the highest dose activity change, negative = inhibition, hits mostly inhibitors; also: potency is read from the fitted curve at half-maximal effect; nearly all actives have a fitted effect of over 65% in size
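Rat TrxR1 (90 nM in the dispensed reagent) was pre-reduced with 400 uM NADPH for 5 min at room temperature, then incubated with compound for 15 min. After 400 uM selenite was added, NADPH fluorescence (Ex 340/Em 450 nm) was followed for 8 min.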
TrxR1 substrate: rat thioredoxin reductase 1 substrate activity; O89049; purified TrxR1 substrate turnover, NADPH consumption readout; Potency, µM (highest dose often 114 µM), for inactives: at the top dose activity change, negative = substrate turnover; 390,000 tested, 0.01% active; AID 588456; also: potency is read from the fitted curve at half-maximal effect; nearly all actives have a fitted effect of over 50% in size
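Rat TrxR1, dispensed at 90 nM, was prereduced with 400 uM NADPH (final) for 5 min at ~22 deg C, then incubated with compound 15 min before 400 uM selenite. A first-read NADPH fluorescence drop versus no-compound background flagged substrates.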
GALK inh: blocks human galactokinase activity | P51570 | Purified GALK, Kinase-Glo residual ATP luminescence | Potency, µM (titrated, usually from 57.5 µM), inactives show at the top dose activity change, negative = inhibition, actives largely listed as inhibitors | 270,000 tested, 0.007% active | AID 1868; also: potency is read from the fitted curve at half-maximal effect
Target sequence (P51570 whole entry, looked up): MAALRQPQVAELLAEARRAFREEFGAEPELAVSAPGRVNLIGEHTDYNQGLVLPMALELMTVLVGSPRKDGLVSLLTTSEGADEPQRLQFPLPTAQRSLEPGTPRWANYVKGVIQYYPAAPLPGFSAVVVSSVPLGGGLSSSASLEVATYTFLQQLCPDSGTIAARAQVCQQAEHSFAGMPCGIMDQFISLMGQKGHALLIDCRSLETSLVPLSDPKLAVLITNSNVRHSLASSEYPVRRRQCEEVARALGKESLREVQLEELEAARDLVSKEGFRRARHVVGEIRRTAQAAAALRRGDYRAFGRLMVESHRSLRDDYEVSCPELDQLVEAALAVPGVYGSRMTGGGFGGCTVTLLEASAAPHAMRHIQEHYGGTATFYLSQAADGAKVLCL
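ATP-depletion format; final 35 uM ATP, 100 uM D-galactose, 5 nM enzyme; pH 8.0 HEPES/Mg2+ buffer; 60 min RT; luminescence read 10 min after detection reagent.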
An asterisk follows results filed as active; u = inconclusive; x = no result given; [ ] = remark or other dose. Unless noted, calls follow the shape of the dose curve; as a rule, active = well fitted curve in the direction sought with a large enough effect; inconclusive = small, poorly fitted or top-dose-only effect, or another doubt; inactive = no such curve, though single readings can be large; an effect the other way counts as inactive or inconclusive. % is scaled to controls: 0 for no effect and ±100 for the full control effect.

SMILES	Gal4-VP16 FLuc	RORg inh	Coupling enz	TrxR1 inh	TrxR1 substrate	GALK inh
N#C/C(N)=C(/C#N)N=Cc1cccc(Cl)c1	-5.3%	3.0%	1.1	3.0%[57.1 µM]	4.5%[57.1 µM]	2.4%
Cc1cc(C)nc(-n2nc(C)c(Sc3ccc(F)cc3)c2N)n1	3.98µM*	2.24µM*	-3.6	17.5%	8.3%	4.8%
COc1ccccc1C1=NOC(COc2ccc3c(C)cc(=O)oc3c2)C1 (stereo not given)	3.1%	27.8%	1.5	-7.5%	3.8%	0.5%
CCOC(=O)C1CCCN(C(=O)/C=C/c2ccc([N+](=O)[O-])cc2)C1 (stereo not given)	-16.2%	4.7%	5.9	-9.6%	-11.3%	0.0%
CCCOc1ccc2ccccc2c1/C=C1\SC(=O)NC1=O	-18.9%	u	7.1	12.8%	-2.0%	2.6%
COc1ccccc1OCc1cc(C(=O)NCCN2CCCC(O)C2)no1 (stereo not given)	-10.1%	15.1%	-0.7	-8.9%	-6.7%	4.2%
CCOC(=O)Cn1ncc2c3ccccc3n(CC(=O)OCC)c2c1=O	1.0%	-0.3%	0.0	27.5%	18.9%	3.7%
Cc1cc2ncc(-c3ncc(C(F)(F)F)cc3Cl)cn2n1	10µM*	7.94µM*	-0.5	362.6%	386.8%	0.2%
Cc1cc(Cl)ccc1OCC(=O)N1C(C)CCCC1C (stereo not given)	u	-34.5%	7.6	22.9%	6.4%[57.1 µM]	1.6%
O=C(CNc1cccc2ccccc12)N/N=C/c1ccc[nH]1	14.1µM*	5.01µM*	1.4	5.9%	3.1%	4.6%
COc1ccc(-c2cc3cccc(OC)c3oc2=O)cc1	u	10µM*	-8.7	36.0%	38.4%	x
CC(=O)c1cc(C(=O)Nc2ccc3ccccc3c2)c(C)o1	-16.6%	-6.6%	-6.3	-5.1%	6.1%	-0.9%
C=CCn1c(CSc2ccccc2[N+](=O)[O-])n[nH]c1=S	-18.1%	-41.5%	-0.3	-21.8%	2.1%	4.9%
COc1cc(/C=C/c2ccc3cccc(O)c3n2)c(Br)cc1O	u	2.82µM*	-4.4	x	x	x
Cc1ccc(CNC(=O)CN(C)S(=O)(=O)c2cccs2)cc1	10.7%	26.4%	-1.3	11.6%[57.1 µM]	6.6%[57.1 µM]	-0.6%
CCC(=O)NC(=S)Nc1ccc(-c2nc3ccccc3s2)cc1	u	1.58µM*	0.6	10.7%[57.1 µM]	5.3%[57.1 µM]	0.0%
Cc1ccc2nc(NCc3ccco3)c(C=NCc3ccco3)c(=O)n2c1	-6.3%	33.0%	-4.8	19.6%	9.8%	3.4%
Cc1ccc(C(=O)C[n+]2cc(-c3ccc(C)cc3)n3c2CCCCC3)cc1	5.01µM*	u	-4.0	6.0%	-3.0%	2.9%
CCOC(=O)c1cc2sccc2n1CC(=O)N1c2ccccc2CC1C (stereo not given)	u	-1.8%	1.8	41.4%	58.5%	-2.2%
COc1ccc(OC)c(C(=O)COC(=O)c2ccc([N+](=O)[O-])o2)c1	x	x	x	u	-10.0%	x
FC(F)(F)c1nc(=S)c2ccccc2[nH]1	0.4%	-31.7%	-4.9	4.47µM*	-1.6%	-0.3%
Cc1csc(NC(=O)CCCSc2nc3ccccc3s2)n1	2µM*	31.6µM*	-8.4	5.6%[57.1 µM]	-2.0%	1.0%
O=S(=O)(Nc1ccc(-n2cccc2)cc1)c1ccc(Cl)cc1Cl	14.1µM*	20µM*	-4.2	11.1%[57.1 µM]	1.9%[57.1 µM]	0.8%
Cc1cc(C(=O)N/N=C/c2cc([N+](=O)[O-])ccc2O)c2ccccc2n1	4.47µM*	2.82µM*	6.9	-23.4%	-22.9%	1.1%
CC(=O)Nc1ccc(/C=N/Nc2nc3ccccc3[nH]2)cc1	-5.1%	u	0.6	-6.6%	-6.4%	0.1%
Cc1cccc(-c2nc(CS(=O)CC(=O)NC3CCCC(C)C3C)c(C)o2)c1 (stereo not given)	0.2%	-20.6%	3.2	15.8µM*	-5.0%[57.1 µM]	x
Cc1ccc2nc(-c3ccc(Br)o3)oc(=O)c2c1	18.1%	21.6%	-2.8	-2.3%	28.2%	-5.4%

Bioassay records deposited in PubChem BioAssay by National Center for Advancing Translational Sciences (NCATS).
